Structures can show the parent of a compound that is named as a salt. ± gives the standard deviation of the averaged measurements.
Assays:
Assay in all cases: growth (OD600 after 10 h); higher = more growth (less inhibition)
[1] = test system: E. coli TESEC Alr+ wild-type control; conditions: compound 0.1 mM; raw OD600 reference: median of DMSO wells 0.241, cell-free background 0.041
Procedure: (§1)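 TESEC Mtb Alr E. coli, or the Alr+ wild-type control, in 384-well plates with Prestwick library compounds at 0.1 mM and 1% DMSO, across arabinose induction levels of 1E3 to 1E7 nM. Growth is read as OD600 after 10 h at 37 °C in triplicate biological replicates.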

[2] = test system: E. coli TESEC Mtb Alr; conditions: compound 0.1 mM
Procedure: as §1

[3] = test system: E. coli TESEC Mtb Asd; conditions: compound 0.1 mM
Procedure: (§2)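 TESEC E. coli strains in which the native enzyme is deleted and replaced by arabinose-inducible Mtb Asd, DapB, CysH or TrpD, each grown in its selective medium. Strains were screened against the Prestwick library at 0.1 mM and 1% DMSO in 384-well format at low and high arabinose induction. Growth is read as OD600 after 10 h in triplicate.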

[4] = test system: E. coli TESEC Mtb DapB; conditions: compound 0.1 mM
Procedure: as §2

[5] = test system: E. coli TESEC Alr+ wild-type control; conditions: compound 0.1 mM; raw OD600 reference: median of DMSO wells 0.49, cell-free background 0.052
Procedure: (§3)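 TESEC Mtb Alr E. coli (ΔaraC ΔtolC ΔentC Δalr ΔdadX, arabinose-inducible Mtb Alr) or the Alr+ wild-type control strain, grown in defined M9-fructose medium without D-alanine in 96-well plates with Prestwick library compounds at 0.1 mM and 1% DMSO. Low Alr induction is 0.1 µM arabinose and high induction is 10 mM arabinose.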

[6] = test system: E. coli TESEC Mtb Alr; conditions: compound 0.1 mM; remark: listed apart in the source
Procedure: as §3

[7] = arabinose 1000 nM, raw OD600 reference: median of DMSO wells 0.294, cell-free background 0.041
[8] = arabinose 10000 nM, raw OD600 reference: median of DMSO wells 0.264, cell-free background 0.041
[9] = arabinose 100000 nM, raw OD600 reference: median of DMSO wells 0.201, cell-free background 0.041
[10] = arabinose 1000000 nM, raw OD600 reference: median of DMSO wells 0.193, cell-free background 0.041
[11] = arabinose 10000000 nM, raw OD600 reference: median of DMSO wells 0.146, cell-free background 0.041
[12] = arabinose induction (level): High, raw OD600 reference: median of DMSO wells 0.331, cell-free background 0.041
[13] = arabinose induction (level): Low, raw OD600 reference: median of DMSO wells 0.417, cell-free background 0.041
[14] = arabinose induction (level): High, raw OD600 reference: median of DMSO wells […], cell-free background 0.041
[15] = arabinose induction (level): Low, raw OD600 reference: median of DMSO wells 0.227, cell-free background 0.041
[16] = arabinose 100 nM, raw OD600 reference: median of DMSO wells 0.413, cell-free background 0.052
[17] = arabinose 10000000 nM, raw OD600 reference: median of DMSO wells […], cell-free background 0.052

| Compound | growth [1] | growth [2, 7] | growth [2, 8] | growth [2, 9] | growth [2, 10] | growth [2, 11] | growth [3, 12] | growth [3, 13] | growth [4, 14] | growth [4, 15] | growth [5] | growth [6, 16] | growth [6, 17] |
| --- | --- | --- | --- | --- | --- | --- | --- | --- | --- | --- | --- | --- | --- |
| CCCCOC(=O)c1ccc(N)cc1 [Butamben] | 0.194 ± 0.0098 | 0.23 ± 0.018 | 0.277 ± 0.0069 | 0.186 ± 0.011 | 0.233 ± 0.0061 | 0.16 ± 0.0031 | 0.566 ± 0.058 | 0.304 ± 0.11 | 0.23 ± 0.086 | 0.218 ± 0.07 | 0.452 ± 0.0073 | 0.36 ± 0.026 | 0.344 ± 0.018 |
| Nc1nc(=O)n([C@@H]2CS[C@H](CO)O2)cc1F [(-)-Emtricitabine] | 0.238 ± 0.0098 | 0.285 ± 0.0065 | 0.248 ± 0.0044 | 0.254 ± 0.061 | 0.172 ± 0.0027 | 0.147 ± 0.005 | 0.291 ± 0.092 | 0.419 ± 0.09 | 0.192 ± 0.024 | 0.218 ± 0.011 | 0.572 ± 0.0088 | 0.412 ± 0.0087 | 0.337 ± 0.012 |
| CCOc1cc(CC(=O)N[C@@H](CC(C)C)c2ccccc2N2CCCCC2)ccc1C(=O)O [Repaglinide] | 0.185 ± 0.0042 | 0.199 ± 0.0075 | 0.26 ± 0.024 | 0.175 ± 0.0084 | 0.174 ± 0.0073 | 0.155 ± 0.01 | 0.282 ± 0.03 | 0.247 ± 0.032 | 0.168 ± 0.014 | 0.201 ± 0.031 | 0.482 ± 0.005 | 0.4 ± 0.0047 | 0.306 ± 0.014 |
| OCC(O)CN1CCN(c2ccccc2)CC1 (racemic) [Dropropizine (R,S)] | 0.241 ± 0.0033 | 0.283 ± 0.018 | 0.255 ± 0.0087 | 0.228 ± 0.014 | 0.174 ± 0.0046 | 0.144 ± 0.0086 | 0.364 ± 0.032 | 0.424 ± 0.03 | 0.2 ± 0.025 | 0.248 ± 0.026 | 0.431 ± 0.04 | 0.404 ± 0.014 | 0.361 ± 0.022 |
| CC[C@H](c1ccc(O)cc1)[C@@H](CC)c1ccc(O)cc1 [Hexestrol] | 0.0495 ± 0.0091 | 0.048 ± 0.0092 | 0.0398 ± 0.00072 | 0.0479 ± 0.0054 | 0.0459 ± 0.0019 | 0.0616 ± 0.024 | 0.0495 ± 0.0033 | 0.0486 ± 0.0013 | 0.0653 ± 0.019 | 0.054 ± 0.0072 | 0.054 ± 0.0093 | 0.0666 ± 0.025 | 0.05173 ± 0.0004 |
| Nc1ccc(S(=O)(=O)Nc2ncccn2)cc1 [Sulfadiazine] | 0.257 ± 0.0066 | 0.288 ± 0.017 | 0.241 ± 0.0079 | 0.199 ± 0.036 | 0.1549 ± 0.0004 | 0.146 ± 0.0024 | 0.374 ± 0.043 | 0.414 ± 0.0071 | 0.184 ± 0.015 | 0.187 ± 0.023 | 0.464 ± 0.054 | 0.411 ± 0.011 | 0.312 ± 0.066 |
| O=C1CCc2ccc(OCCCCN3CCN(c4cccc(Cl)c4Cl)CC3)cc2N1 [Aripiprazole] | 0.171 ± 0.013 | 0.243 ± 0.021 | 0.298 ± 0.02 | 0.15 ± 0.005 | 0.1175 ± 0.001 | 0.159 ± 0.006 | 0.21 ± 0.022 | 0.391 ± 0.036 | 0.177 ± 0.011 | 0.213 ± 0.021 | 0.418 ± 0.077 | 0.0572 ± 0.0048 | 0.0531 ± 0.0021 |
| CC(N)CCCC(C)(C)O (stereo not drawn) [Heptaminol hydrochloride] | 0.252 ± 0.0036 | 0.285 ± 0.011 | 0.26 ± 0.013 | 0.204 ± 0.04 | 0.1796 ± 0.0016 | 0.141 ± 0.0064 | 0.357 ± 0.015 | 0.442 ± 0.022 | 0.188 ± 0.0059 | 0.195 ± 0.02 | 0.501 ± 0.054 | 0.407 ± 0.011 | 0.36 ± 0.0092 |
| C=C1C(=O)O[C@H]2[C@H]1CC/C(C)=C/CC[C@@]1(C)O[C@@H]21 [Parthenolide] | 0.157 ± 0.0041 | 0.303 ± 0.0032 | 0.27 ± 0.0042 | 0.232 ± 0.014 | 0.185 ± 0.0044 | 0.157 ± 0.0078 | 0.155 ± 0.0046 | 0.269 ± 0.036 | 0.2 ± 0.0037 | 0.224 ± 0.022 | 0.488 ± 0.038 | 0.404 ± 0.013 | 0.316 ± 0.02 |
| COc1nc(C)nc(Cl)c1NC1=NCCN1 [Moxonidine] | 0.241 ± 0.011 | 0.298 ± 0.014 | 0.262 ± 0.0065 | 0.18 ± 0.013 | 0.187 ± 0.0025 | 0.133 ± 0.0069 | 0.248 ± 0.033 | 0.434 ± 0.025 | 0.209 ± 0.016 | 0.254 ± 0.017 | 0.567 ± 0.019 | 0.411 ± 0.015 | 0.342 ± 0.02 |
| COc1ccc(Cl)cc1C(=O)NCCc1ccc(S(=O)(=O)NC(=O)NC2CCCCC2)cc1 [Glibenclamide] | 0.122 ± 0.0053 | 0.166 ± 0.035 | 0.146 ± 0.004 | 0.144 ± 0.0077 | 0.0688 ± 0.0014 | 0.125 ± 0.0025 | 0.154 ± 0.02 | 0.218 ± 0.015 | 0.158 ± 0.013 | 0.173 ± 0.014 | 0.355 ± 0.032 | 0.349 ± 0.12 | 0.0906 ± 0.0069 |
| CN(C)CCC[C@@]1(c2ccc(F)cc2)OCc2cc(C#N)ccc21 [Escitalopram oxalate] | 0.201 ± 0.0062 | 0.281 ± 0.014 | 0.251 ± 0.015 | 0.199 ± 0.0081 | 0.157 ± 0.0041 | 0.143 ± 0.007 | 0.297 ± 0.14 | 0.398 ± 0.064 | 0.179 ± 0.012 | 0.202 ± 0.014 | 0.435 ± 0.007 | 0.412 ± 0.011 | 0.352 ± 0.0066 |
| C[C@@H](c1ncncc1F)[C@](O)(Cn1cncn1)c1ccc(F)cc1F [Voriconazole] | 0.214 ± 0.013 | 0.267 ± 0.0077 | 0.252 ± 0.003 | 0.196 ± 0.038 | 0.154 ± 0.0053 | 0.147 ± 0.008 | 0.315 ± 0.062 | 0.285 ± 0.035 | 0.169 ± 0.015 | 0.201 ± 0.013 | 0.557 ± 0.1 | 0.412 ± 0.011 | 0.318 ± 0.012 |
| Clc1ccc(C(Cn2ccnc2)OCc2c(Cl)cccc2Cl)c(Cl)c1 (stereo not drawn) [Isoconazole] | 0.0482 ± 0.00036 | 0.0445 ± 0.0043 | 0.247 ± 0.037 | 0.0465 ± 0.0023 | 0.105 ± 0.12 | 0.0545 ± 0.0038 | 0.152 ± 0.079 | 0.0562 ± 0.006 | 0.0672 ± 0.015 | 0.0666 ± 0.02 | 0.0722 ± 0.023 | 0.0651 ± 0.02 | 0.104 ± 0.075 |
| Cc1onc(-c2c(F)cccc2Cl)c1C(=O)N[C@@H]1C(=O)N2[C@@H]1SC(C)(C)[C@@H]2C(=O)O [Flucloxacillin sodium] | 0.228 ± 0.0096 | 0.2863 ± 0.0017 | 0.26 ± 0.0097 | 0.186 ± 0.022 | 0.172 ± 0.006 | 0.136 ± 0.0023 | 0.265 ± 0.056 | 0.432 ± 0.059 | 0.196 ± 0.0025 | 0.259 ± 0.034 | 0.496 ± 0.053 | 0.412 ± 0.015 | 0.33 ± 0.021 |
| CC(C(=O)O)c1ccc(C(=O)c2ccccc2)s1 (stereo not drawn) [Tiaprofenic acid] | 0.22 ± 0.012 | 0.253 ± 0.021 | 0.246 ± 0.0058 | 0.201 ± 0.019 | 0.205 ± 0.0076 | 0.143 ± 0.006 | 0.386 ± 0.077 | 0.285 ± 0.099 | 0.182 ± 0.009 | 0.178 ± 0.015 | 0.502 ± 0.059 | 0.382 ± 0.02 | 0.35 ± 0.019 |
